RE007 growth inh: less growth of the S. pombe RE007 Vpr strain | AID 651644 | hit rate 0.21% among 360,000 | S. pombe RE007 Vpr strain, BacTiter-Glo ATP luminescence, 24 h | Potency, µM (top dose mostly 92.2 µM), for the others: at the highest dose activity change, negative = less growth, actives largely listed as inhibitors; active means well fitted falling curve with a large enough effect; inconclusive means small, poorly fitted or top-dose-only effect; inactive means no such curve, though single readings can be large or run the other way; further: nearly all actives have a fitted effect of over 50% in size
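Fission yeast RE007 carrying one integrated HIV-1 vpr copy, seeded at OD 0.01 in PMG+AL medium with 23 nL pinned compound. Grown 24 h at 30 degrees; viability read by BacTiter-Glo luminescence after 5 min.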
TbPYK inhibitor: inhibitors of Trypanosoma brucei pyruvate kinase. Q57TT1. TbPYK enzyme, Kinase-Glo Plus ATP luminescence, 45 min. Potency, µM (series often up to 76.8 µM), for the others: at the highest dose activity, negative = inhibition, usual class: inhibitors. hit rate 0.12% among 410,000; further: nearly all actives have a fitted effect of over 50% in size
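Glycolytic pyruvate kinase of T. brucei was incubated with substrate, test compound and 130 uM ADP for 45 minutes at room temperature. Luminescent Kinase-Glo Plus signal was measured after 10 minutes.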
Sm TGR inh: inhibitors of Schistosoma mansoni thioredoxin glutathione reductase | Q962Y6 | purified TGR, DTNB reduction, TNB absorbance 405 nm | Potency, µM (highest dose often 114 µM), without a hit: at the top dose activity change, negative = inhibition, most hits filed as inhibitors | hit rate 3% among 360,000 | AID 485364; further: nearly all actives have a fitted effect of over 60% in size
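First, TGR (20 nM dispensed) and NADPH were mixed with compound. Second, a 15 min room-temperature incubation followed. Third, further NADPH and then DTNB were added to start the reaction. Finally, TNB absorbance was monitored kinetically.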
LmPK inhibitor: inhibitors of Leishmania mexicana pyruvate kinase; purified LmPK, Kinase-Glo ATP luminescence, 1 h; Potency, µM (series often up to 57.5 µM), inactives show at the top dose activity change, negative = inhibition, actives largely listed as inhibitors; hit rate 0.37% among 290,000; AID 1721
Target sequence (Q27686 whole entry, looked up): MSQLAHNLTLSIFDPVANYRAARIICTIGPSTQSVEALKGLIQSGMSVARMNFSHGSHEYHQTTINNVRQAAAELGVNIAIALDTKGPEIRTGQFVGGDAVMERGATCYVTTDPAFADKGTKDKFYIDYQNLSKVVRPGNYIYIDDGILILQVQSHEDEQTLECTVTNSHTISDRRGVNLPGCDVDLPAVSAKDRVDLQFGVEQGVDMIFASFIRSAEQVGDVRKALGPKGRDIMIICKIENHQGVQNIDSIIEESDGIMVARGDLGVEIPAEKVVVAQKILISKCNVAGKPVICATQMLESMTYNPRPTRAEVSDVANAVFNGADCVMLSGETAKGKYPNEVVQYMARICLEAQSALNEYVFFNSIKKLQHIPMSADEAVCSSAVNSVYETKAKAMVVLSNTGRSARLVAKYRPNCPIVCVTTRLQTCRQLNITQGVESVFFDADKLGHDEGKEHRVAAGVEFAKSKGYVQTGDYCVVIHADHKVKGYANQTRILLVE
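qHTS format; LmPK 0.1 nM; substrates PEP 0.5 mM and ADP 0.1 mM. One-hour room-temperature incubation, then coupled luciferase luminescence; 0.5 nM enzyme wells mark activation.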
The depositor's hits bear a star; [ ] = remark or other dose. The list is not random: actives were taken first. Their share in the collection is about 3%. Unless noted, the call rests on the fitted dose curve; in most records, active means well fitted curve in the direction sought with a large enough effect; inconclusive means small, poorly fitted or top-dose-only effect, or another doubt; inactive means no such curve, though single readings can be large; an effect the other way counts as inactive or inconclusive. On the % scale 0 is the no-effect control and ±100 the full control effect; potency means the concentration at half of the fitted maximal effect.

Results for NC(=O)C1=C[C@@H](c2ccccc2)C[C@@H](OCc2ccc(CO)cc2)O1 ?
RE007 growth inh: -6%; TbPYK inhibitor: -1%; Sm TGR inh: 50µM*; LmPK inhibitor: 3%

Results for O=C(NCc1ccco1)c1ccccc1NS(=O)(=O)c1cccs1 ?
RE007 growth inh: 9%; TbPYK inhibitor: -7%; Sm TGR inh: inconclusive; LmPK inhibitor: 3%

Results for O=[N+]([O-])c1ccc2c(c1)-c1ccccc1C2O (configuration not stated) ?
RE007 growth inh: -2%; TbPYK inhibitor: 16µM*

What do the screens show for `Cc1c(Cl)cccc1NS(=O)(=O)c1ccc(-c2ccc(=O)[nH]n2)o1`?
RE007 growth inh: 12%; TbPYK inhibitor: 0%; Sm TGR inh: -14%; LmPK inhibitor: -7%

How did O=C(CN1CCN(c2ccccc2)CC1)c1c[nH]c2ccccc12 do in these assays?
RE007 growth inh: -14%; TbPYK inhibitor: -1%; Sm TGR inh: 7%; LmPK inhibitor: 3%

Results for COc1ccc(C(=O)c2cc3ccc(O)cc3oc2=O)cc1 ?
RE007 growth inh: 2%; TbPYK inhibitor: -34%; Sm TGR inh: 5%; LmPK inhibitor: -20%

What do the screens show for `Cc1ccc(N2C(=O)CC(Sc3ccccc3C(=O)O)C2=O)c([N+](=O)[O-])c1` (configuration not stated)?
RE007 growth inh: inconclusive; TbPYK inhibitor: -9%; LmPK inhibitor: 6%

What do the screens show for `CC1(C)CC(=O)C=C(NC2=CC3OC(c4ccccc4)OCC3OC2=O)C1` (configuration not stated)?
RE007 growth inh: -16%; TbPYK inhibitor: -19%; Sm TGR inh: 20µM*; LmPK inhibitor: -2%

Results for CN(CCc1ccccn1)C(=O)c1nn2c(C(F)(F)F)cc(-c3ccco3)nc2c1Cl ?
RE007 growth inh: 15%; TbPYK inhibitor: -2%; Sm TGR inh: 45µM*; LmPK inhibitor: -3%

What do the screens show for `Cc1cc(NC(=O)Cc2ccc(Br)cc2)no1`?
RE007 growth inh: 1%; TbPYK inhibitor: -9%; Sm TGR inh: 14%; LmPK inhibitor: 3%

Results for Cc1ccc(SCc2nc(-c3ccc(C(=O)NCC(C)c4ccccc4)cc3)oc2C)cc1 (configuration not stated) ?
TbPYK inhibitor: -2%; Sm TGR inh: -11%

What do the screens show for `CN(CCC1CCCCO1)C(=O)CCc1nnc(Cc2c[nH]c3ccccc23)o1` (configuration not stated)?
RE007 growth inh: -5%; TbPYK inhibitor: -9%; Sm TGR inh: 89µM*; LmPK inhibitor: -7%

How did Cc1ccc(S(=O)(=O)C(CNC(=O)C(=O)NCc2ccc(Cl)cc2)c2cccs2)cc1 (configuration not stated) do in these assays?
TbPYK inhibitor: 1%; Sm TGR inh: 22µM*

How did CCSc1nnc([C@H](Cc2ccccc2)NC(=O)OC(C)(C)C)o1 do in these assays?
RE007 growth inh: -3%; TbPYK inhibitor: -2%; Sm TGR inh: 4%; LmPK inhibitor: 1%

Results for CC(=O)c1sc(NC(=O)CCS(=O)(=O)c2ccc(C)cc2)nc1C ?
RE007 growth inh: 8%; TbPYK inhibitor: 2%; Sm TGR inh: 35µM*

Results for CCN1C(=O)[C@H]2[C@@H](c3ccc(-c4ccc(F)cc4)c(OC)c3)N[C@@](C)(C(=O)OC)[C@H]2C1=O ?
RE007 growth inh: -25%; TbPYK inhibitor: -7%; Sm TGR inh: 16µM*

Results for O=C(CCc1ccccc1)NN1C(=O)C2C3C=CC(O3)C2C1=O (configuration not stated) ?
RE007 growth inh: 10%; TbPYK inhibitor: -17%; LmPK inhibitor: 3%

How did Cc1cccc(N2CCN(C(=O)C3CC(=O)N(c4ccc5c(c4)OCCO5)C3)CC2C)c1 (configuration not stated) do in these assays?
RE007 growth inh: 0%; TbPYK inhibitor: -2%; Sm TGR inh: 45µM*

How did C#C[C@]1(O)CC[C@H]2[C@H]3[C@H](CC[C@@]21C)C1=C(CC(=O)CC1)C[C@@H]3C do in these assays?
TbPYK inhibitor: -12%

How did CCN(CC)CCN1C(=O)C(O)=C(C(=O)c2ccco2)C1c1ccccn1 (configuration not stated) do in these assays?
RE007 growth inh: -3%; TbPYK inhibitor: -1%; Sm TGR inh: 45µM*; LmPK inhibitor: 1%

How did Cc1ccc(C2=Nn3c(COc4ccc(Cl)cc4)nnc3SC2CC(=O)O)cc1 (configuration not stated) do in these assays?
RE007 growth inh: 9%; TbPYK inhibitor: -3%; Sm TGR inh: -22%; LmPK inhibitor: -6%

Results for CCOC(=O)c1ccc(N2C(=O)c3[nH]nc(-c4ccc(C)cc4)c3C2c2cccc(F)c2)cc1 (configuration not stated) ?
TbPYK inhibitor: 4%; Sm TGR inh: -4%

Results for CC(=O)NN1C(=O)/C(=C\c2ccc(Br)o2)SC1=S ?
RE007 growth inh: -3%; TbPYK inhibitor: -2%; Sm TGR inh: 25µM*; LmPK inhibitor: 14%

What do the screens show for `CCn1c(SCC(=O)NCc2ccco2)nc2ccccc2c1=O`?
RE007 growth inh: -6%; TbPYK inhibitor: -1%; Sm TGR inh: 45µM*; LmPK inhibitor: 9%

How did Cc1ccnc(SC2CC(=O)N(c3ccc(Br)cc3)C2=O)n1 (configuration not stated) do in these assays?
RE007 growth inh: 36%; TbPYK inhibitor: 1%; Sm TGR inh: 50µM*; LmPK inhibitor: -1%

What do the screens show for `O=C(CCC(=O)N(Cc1ccco1)C(C(=O)NC1CCCC1)c1ccncc1)Nc1cccnc1` (configuration not stated)?
RE007 growth inh: -6%; TbPYK inhibitor: -3%; Sm TGR inh: 25µM*; LmPK inhibitor: 4%

Results for CCSc1oc(-c2ccco2)nc1S(=O)(=O)c1ccc(F)cc1 ?
RE007 growth inh: 1%; TbPYK inhibitor: -3%; Sm TGR inh: 14µM*; LmPK inhibitor: 1%

What do the screens show for `O=C(CCc1nc(-c2ccccc2)no1)NCc1ccco1`?
RE007 growth inh: 4%; TbPYK inhibitor: -15%; Sm TGR inh: 45µM*; LmPK inhibitor: 4%

How did CSc1ccc(CCNC(=O)C2=C(C)C(=O)OC23CCCCC3)cc1 do in these assays?
TbPYK inhibitor: 3%; Sm TGR inh: 9%

How did COc1ccc(F)cc1-c1cc(C(=O)NCc2cccc(Cl)c2)[nH]n1 do in these assays?
RE007 growth inh: 8%; TbPYK inhibitor: -7%

Results for Cc1oc(-c2ccccc2F)nc1CS(=O)CC(=O)N1CCC2(CC1)OCCO2 (configuration not stated) ?
RE007 growth inh: 11%[3.69 µM]; Sm TGR inh: 28µM*; LmPK inhibitor: -1%

What do the screens show for `CSc1ccc(CCNC(=O)C(C)n2c(C)c3cnn(-c4ccccc4)c(=O)c3c2C)cc1` (configuration not stated)?
TbPYK inhibitor: -6%; Sm TGR inh: 1%

How did O=C(O)c1cc(-c2ccco2)nc2cc3ccccc3cc12 do in these assays?
RE007 growth inh: 2%; TbPYK inhibitor: -24%; Sm TGR inh: 2.2µM*; LmPK inhibitor: 12%

Results for CCOc1cccc(/C(O)=C2/C(=O)C(=O)N(Cc3ccco3)C2c2ccncc2)c1 (configuration not stated) ?
RE007 growth inh: 7%; TbPYK inhibitor: -11%; Sm TGR inh: inconclusive; LmPK inhibitor: 0%
